Screens as filed in PubChem.
Tau fluor counter: counter-screen for tau fibril formation inhibitors | tau K18 P301L Alexa594 fluorescence, heparin fibrillization | Potency, µM (top dose mostly 57.7 µM), inactives show at the top dose activity change, negative = decrease | 0.93% of 280,000 active; also: nearly all actives have a fitted effect of over 55% in size
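Human K18 P301L tau (15 uM unlabeled plus 0.24 uM Alexa 594-labeled, final) in 100 mM sodium acetate pH 7 was mixed with compound and 20 uM heparin and incubated 6 hr at 37 C.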
Tau fibril ThT: tau fibrillization inhibition (ThT binding) | recombinant tau K18 P301L (four-repeat tau fragment), heparin-induced fibrillization, ThT fluorescence | Potency, µM (doses to about 57.4 µM), for the others: at the highest dose activity, negative = inhibition, actives largely listed as inhibitors | P10636 | 2.1% of 270,000 active | AID 1460; also: nearly all actives have a fitted effect of over 55% in size
Target sequence (P10636 561-689 P618L limits assumed): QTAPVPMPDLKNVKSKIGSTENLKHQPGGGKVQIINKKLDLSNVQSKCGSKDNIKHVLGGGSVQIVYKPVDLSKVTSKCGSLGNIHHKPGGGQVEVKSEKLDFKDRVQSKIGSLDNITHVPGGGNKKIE
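Heparin-induced (20 uM) aggregation of recombinant human K18 P301L tau, 15 uM unlabeled with 0.24 uM labeled, pH 7 acetate buffer, 6 hr at 37 C with compound. Fibrils quantified by 30 uM ThT fluorescence after 1 hr ambient incubation.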
Tau fibril FP: blocks human tau fibril formation measured by polarization; P10636; AID 1468; 0.39% of 280,000 active; K18 P301L tau heparin fibrillization, Alexa594 FP, 6 h; Potency, µM (doses to about 57.7 µM), for the others: at the highest dose activity, negative = inhibition, most hits filed as inhibitors; also: nearly all actives have a fitted effect of over 55% in size
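K18 P301L tau (15 uM unlabeled/0.24 uM Alexa 594-labeled, final) + compound + heparin 20 uM final; 100 mM NaOAc pH 7; 6 hr 37 C; ThT 30 uM final added, 1 hr RT; FP ex 555/em 632 nm.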
TRb-SRC2 inh: disrupts binding of human TR beta to SRC2; P10828; TRbeta-SRC2 peptide binding, fluorescence polarization; receptor liganded with 1 µM T3; Potency, µM (series often up to 106 µM), inactives show top-dose activity change, negative = inhibition, most hits filed as inhibitors; 0.065% of 280,000 active;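 also: plate controls were bound peptide for no effect and peptide without receptor for full effect; nearly all actives have a fitted effect of over 50% in size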
Target sequence (P10828 whole entry, looked up): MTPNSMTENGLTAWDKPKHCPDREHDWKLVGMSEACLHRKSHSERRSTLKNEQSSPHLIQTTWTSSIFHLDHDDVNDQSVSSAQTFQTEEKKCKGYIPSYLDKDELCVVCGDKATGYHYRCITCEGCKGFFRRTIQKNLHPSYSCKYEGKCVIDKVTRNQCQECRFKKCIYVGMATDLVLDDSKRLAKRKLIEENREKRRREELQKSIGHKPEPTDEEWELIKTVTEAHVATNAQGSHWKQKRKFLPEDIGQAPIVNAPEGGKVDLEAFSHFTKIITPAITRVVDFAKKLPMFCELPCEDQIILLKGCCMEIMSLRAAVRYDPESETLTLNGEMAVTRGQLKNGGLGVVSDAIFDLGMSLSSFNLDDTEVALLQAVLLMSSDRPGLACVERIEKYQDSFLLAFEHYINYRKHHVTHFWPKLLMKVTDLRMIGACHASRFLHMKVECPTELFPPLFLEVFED
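Assay buffer: 20 mM Tris-HCl, 100 mM NaCl, 10% glycerol, 1 mM EDTA, 0.01% NP-40, 1 mM DTT, 1 uM T3, 5% DMSO; TRb LBD 0.6 uM, Texas Red SRC2 20 nM; FP after 5 hr.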
KDM4E inh: JMJD2E (human) inhibition. JMJD2E catalytic domain, FDH-coupled NADH fluorescence (FDH is formaldehyde dehydrogenase). Potency, µM (titrated, usually from 57.1 µM), inactives show at the top dose activity change, negative = inhibition, hits mostly inhibitors. 1.6% of 230,000 active; active = well fitted inhibition curve with a large enough effect, not every such curve was filed as active; inconclusive = small, poorly fitted or top-dose-only effect, or another doubt; inactive = no such curve, though single readings can be large or run the other way;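 also: 0% = wells with enzyme and -100% = buffer wells without enzyme; nearly all actives have a fitted effect of over 50% in size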
TR SRC2 fluor cs: alters Texas Red total fluorescence, flagging assay interference; TRb/SRC2 Texas Red total fluorescence interference; Potency, µM (titrated, usually from 106 µM), inactives show at the top dose fluorescence change, negative = quenching; 0.29% of 280,000 active; AID 1479; active = well fitted curve in either direction with a large enough effect; inconclusive = small, poorly fitted or top-dose-only effect
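Flags fluorescent or light-absorbing compounds by total fluorescence, S + 2P, at 555 nm excitation and 632 nm emission. Mixture: 20 nM Texas Red SRC2 peptide, 0.6 uM human TRb LBD, 1 uM T3, 5% DMSO; compound exposure 5 h at ambient temperature.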
Starred values were filed as active, the others as inactive; ! = not confirmed by another sample; [ ] = dose if it differs, or a comment. An excerpt weighted towards active compounds, which were near 3.5% of everything screened. Unless noted, calls follow the shape of the dose curve; as a rule, active = well fitted curve in the direction sought with a large enough effect; inconclusive = small, poorly fitted or top-dose-only effect, or another doubt; inactive = no such curve, though single readings can be large; an effect the other way counts as inactive or inconclusive. Unless noted, % is scaled to controls: 0 for no effect and ±100 for the full control effect; potency is read from the fitted curve at half-maximal effect.

`N#C/C(=C\c1ccc(-c2cccc(Cl)c2)o1)C(=O)Nc1cccc2cccnc12` gave Tau fluor counter -17.0%, Tau fibril ThT 2.51µM*, Tau fibril FP 8.0%, TRb-SRC2 inh 2.7%, KDM4E inh -0.9% and TR SRC2 fluor cs -1.6%.
Screening COCCCNC(=O)CC(NS(=O)(=O)c1ccc(C)cc1)c1ccc(OC)cc1 (configuration not stated) returned Tau fluor counter -5.8%, Tau fibril ThT -11.3%, Tau fibril FP 0.5%, TRb-SRC2 inh 2.2%, KDM4E inh -4.7% and TR SRC2 fluor cs -0.4%.
Screening Cc1ccc(N2CCN(S(=O)(=O)c3c(C)[nH]c(=O)[nH]c3=O)CC2C)cc1 (configuration not stated) returned Tau fluor counter -10.7%, Tau fibril ThT -13.3%, Tau fibril FP 0.0%, TRb-SRC2 inh -2.2% and TR SRC2 fluor cs -3.7%.
`COc1cccc2c(SCC(=O)N/N=C/c3ccc(O)c(O)c3)cc(C)nc12` gave Tau fluor counter -21.3%, Tau fibril ThT inconclusive, Tau fibril FP -3.2%, TRb-SRC2 inh 0.3%, KDM4E inh 15.8µM* and TR SRC2 fluor cs -5.2%.
O=[N+]([O-])c1ccc(N/N=C/c2ccccc2)c(F)c1 was read as Tau fluor counter inconclusive, Tau fibril ThT 7.08µM*, Tau fibril FP 15.4%, TRb-SRC2 inh 2.4%, KDM4E inh 2.4% and TR SRC2 fluor cs -1.3%.
COc1ccccc1-n1cc(CN2CCN(CC=C(C)C)C(CCO)C2)cn1 (configuration not stated) was read as Tau fluor counter 10.0%, Tau fibril ThT 7.9%, Tau fibril FP 4.6%, TRb-SRC2 inh -1.8%, KDM4E inh 1.7% and TR SRC2 fluor cs -0.2%.
`CNS(=O)(=O)c1ccc(NC(=O)C2c3ccccc3Oc3ccccc32)cc1` gave Tau fluor counter 1.1%, Tau fibril ThT 13.9%, Tau fibril FP -14.1%, TRb-SRC2 inh 0.1%, KDM4E inh 4.8% and TR SRC2 fluor cs -2.1%.
CC(C)(C)c1ccc(OCC(=O)Nc2ccc(C(=O)OC3CCCCC3)cc2)cc1 was read as Tau fluor counter -12.2%, Tau fibril ThT -2.0%, Tau fibril FP -3.8%, TRb-SRC2 inh -3.7% and TR SRC2 fluor cs 3.9%.
CC1=C(CC(=O)c2ccc(Cl)cc2)C(=O)c2ccccc2C1=O was read as Tau fluor counter inconclusive, Tau fibril ThT inconclusive, Tau fibril FP inconclusive, TRb-SRC2 inh -4.9%, KDM4E inh inconclusive and TR SRC2 fluor cs -2.3%.
Cc1ccc(NC(=O)Nc2cccc([N+](=O)[O-])c2)cc1F was read as Tau fluor counter 5.62µM*[quencher], Tau fibril ThT inconclusive, Tau fibril FP inconclusive, TRb-SRC2 inh 1.7%, KDM4E inh 4.4% and TR SRC2 fluor cs -8.0%.
For COC(=O)c1c(SCC(=O)Nc2cc(F)ccc2F)[nH]c2ccc(C)cc2c1=O the results were Tau fluor counter inconclusive, Tau fibril ThT 7.08µM*, Tau fibril FP -2.7%, TRb-SRC2 inh 4.3% and TR SRC2 fluor cs -1.3%.
Screening Cc1cccc(N2CSC3=C(C#N)C(c4ccc(C)o4)CC(=O)N3C2)c1 (configuration not stated) returned Tau fluor counter -26.6%, Tau fibril ThT 14.1µM*, Tau fibril FP inconclusive, TRb-SRC2 inh 16.5%, KDM4E inh 28.2µM* and TR SRC2 fluor cs inconclusive.
For O=C(NN1C(=O)/C(=C/c2cccs2)SC1=S)c1ccccc1 the results were Tau fluor counter -28.5%, Tau fibril ThT inconclusive, Tau fibril FP -2.6%, TRb-SRC2 inh 4.8%, KDM4E inh -2.8% and TR SRC2 fluor cs -11.2%.
`Oc1ccc(/C=N/N2CCN(C3c4ccccc4-c4ccccc43)CC2)cc1O` gave Tau fluor counter 12.6µM*[quencher], Tau fibril ThT inconclusive, Tau fibril FP inconclusive, TRb-SRC2 inh 1.3%, KDM4E inh 15.8µM* and TR SRC2 fluor cs -3.4%.
For O=C1Nc2cc(Cl)cnc2N2CCCC12 (configuration not stated) the results were Tau fluor counter inconclusive, Tau fibril ThT 14.1µM*, Tau fibril FP inconclusive, TRb-SRC2 inh 5.9%, KDM4E inh inconclusive and TR SRC2 fluor cs -1.7%.
Screening Cc1ccc([N+](=O)[O-])cc1N1C(=O)CS/C1=N\NC(=O)c1cccnc1 returned Tau fluor counter 3.0%, Tau fibril ThT -1.6%, Tau fibril FP 2.6%, TRb-SRC2 inh 2.8%, KDM4E inh 4.2% and TR SRC2 fluor cs -1.7%.
O=[N+]([O-])c1ccc(CN2CCOCCOCCN(Cc3ccc([N+](=O)[O-])cc3)CCOCC2)cc1 was read as Tau fluor counter -22.6%, Tau fibril ThT inconclusive, Tau fibril FP 0.5%, TRb-SRC2 inh -4.9%, KDM4E inh -24.6% and TR SRC2 fluor cs -4.1%.
`CCOC(=O)c1oc2ccccc2c1NC(=O)COc1cccc(OC)c1` gave Tau fluor counter 0.2%, Tau fibril ThT 0.4%, Tau fibril FP -14.1%, TRb-SRC2 inh 2.3%, KDM4E inh 5.01µM* and TR SRC2 fluor cs 2.4%.
`O=C(/C=C/c1ccco1)NCC1CCCO1` (configuration not stated) gave Tau fluor counter -19.9%, Tau fibril ThT 14.1µM*, Tau fibril FP inconclusive, TRb-SRC2 inh -2.9%, KDM4E inh -17.1% and TR SRC2 fluor cs 1.7%.
`COc1cc([C@H]2Oc3cc([C@H]4Oc5cc(O)cc(O)c5C(=O)[C@@H]4O)ccc3O[C@@H]2CO)ccc1O` gave TRb-SRC2 inh 13.5% and TR SRC2 fluor cs -4.2%.
For Cc1cccc(N=Nc2cnc(N)s2)c1 the results were Tau fluor counter inconclusive, Tau fibril ThT 5.01µM*, Tau fibril FP 4.9%, TRb-SRC2 inh -6.4%, KDM4E inh -0.6% and TR SRC2 fluor cs -1.7%.
Screening CCCCNC(=O)COC(=O)c1cc(S(=O)(=O)N2CCCCCC2)ccc1OC returned Tau fluor counter -16.1%, Tau fibril ThT -7.7%, Tau fibril FP 8.6%, TRb-SRC2 inh 1.7%, KDM4E inh 3.2% and TR SRC2 fluor cs 2.7%.
`O=C1CCc2cc(S(=O)(=O)NCCC(=O)NC3CCN(Cc4ccccc4)CC3)ccc2N1` gave Tau fluor counter -21.0%, Tau fibril ThT -9.5%, Tau fibril FP -12.7%, TRb-SRC2 inh 0.2%, KDM4E inh 4.9% and TR SRC2 fluor cs -1.0%.
Screening c1cncc(CNc2nc(-c3ccc4c(c3)OCO4)nc3ccccc23)c1 returned Tau fluor counter inconclusive, Tau fibril ThT 11.5%, Tau fibril FP inconclusive, TRb-SRC2 inh 0.5%, KDM4E inh inconclusive and TR SRC2 fluor cs -0.6%.
`Nc1ccccc1C#CCCCCO` gave Tau fluor counter -14.0%, Tau fibril ThT inconclusive, Tau fibril FP -8.2%, TRb-SRC2 inh 0.9%, KDM4E inh 20µM*! and TR SRC2 fluor cs -1.6%.
